# Results published in PubChem BioAssay (EPA / NIEHS).
# Inconclusive results are not listed. Activity calls are given as the source filed them. Rule for the calls, unless noted: active = hit-call score of the fitted dose curve at least 0.9, where 1 is the maximum; inconclusive = response in the unintended direction; inactive = score below 0.9.
# Key:
# [1] = BSK_4H_Eotaxin3: BioMAP Diversity Plus: 4H Assay for Eotaxin 3 Biomarker Activity (AID 2283000; active = hit-call score of the fitted dose curve at least 0.9, where 1 is the maximum; inactive = score below 0.9;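 for outcome: CCL26 protein level quantified by ELISA in parallel with SRB cytotoxicity check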); settings: primary human endothelial cells (HUVEC); actives raise or lower the signal
# Summary of the method: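 Chemicals were added to human umbilical vein endothelium cultures, and Eotaxin-3 was quantified by ELISA at 24 h. Values were derived by bidirectional fitting with DMSO serving as negative control and activity baseline.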
# [2] = read-out: Intercellular Adhesion Molecule 1 (ICAM1), ICAM1 (gene 3383); assay: BSK_3C_ICAM1: BioMAP Diversity Plus: 3C Assay for Intercellular Adhesion Molecule 1 (ICAM1) Biomarker Activity (AID 2283003; active = hit-call score of the fitted dose curve at least 0.9, where 1 is the maximum; inactive = score below 0.9); settings: primary human endothelial cells (HUVEC); actives raise or lower the signal
# Summary of the method: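 ICAM-1 levels measured by ELISA after HUVEC cultures in the 3C system had been dosed for 24 h. Gain or loss of signal relative to DMSO was fitted in both directions.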
# [3] = BSK_3C_Proliferation: Cell Proliferation Assessment in the BioMAP Diversity Plus: 3C Assay (AID 2283006; active = hit-call score of the fitted dose curve at least 0.9, where 1 is the maximum; inactive = score below 0.9;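 for AC50: potency may reflect either rise or fall in cell number versus DMSO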); settings: primary human endothelial cells (HUVEC)
# Summary of the method: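 Read-out is total protein by SRB absorbance at 560 nm, taken as a proxy for relative cell number. Primary human umbilical vein endothelium cultured below confluence was dosed for 48 h, TCA-fixed and SRB-stained; curves were fitted bidirectionally versus DMSO.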
# [4] = target: Peroxisome proliferator-activated receptor gamma (Homo sapiens) (UniProt P37231); assay: ATG_PPARg_TRANS: Attagene TRANS-FACTORIAL HepG2 Assay for human Peroxisome Proliferator-activated Receptor-gamma (PPARg) (AID 2283007)
# Summary of the method: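 Twenty-four hours after chemical dosing of transiently transfected HepG2 cells, isolated RNA was converted to cDNA, reporter sequences amplified and 6-FAM-labelled, then HpaI-digested and analysed by capillary electrophoresis. Signal increase against DMSO was fitted.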
# [5] = target: Nuclear receptor subfamily 1 group I member 2 (Homo sapiens) (UniProt O75469); assay: ATG_PXR_TRANS: Attagene TRANS-FACTORIAL HepG2 Assay for human Pregnane X Receptor (PXR) (AID 2283008)
# Summary of the method: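 HepG2 cells transiently transfected with GAL4-UAS reporter units and PXR-Gal4 chimera, exposed 24 h. Reporter mRNA quantified by RT-PCR, fluorescent labelling, HpaI digestion and capillary electrophoresis; gain of signal vs DMSO.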
# [6] = target: human Retinoic Acid Receptor gamma (RARg), RARG (gene 5916) (UniProt P13631); assay: ATG_RARg_TRANS: Attagene TRANS-FACTORIAL HepG2 Assay for human Retinoic Acid Receptor gamma (RARg) (AID 2283009)
# Summary of the method: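 Transient transfection of HepG2 with multi-reporter constructs, then 24 h chemical treatment. Total RNA isolated, reverse-transcribed, PCR-amplified, fluorescently labelled and resolved by capillary electrophoresis; activity scored as mRNA induction versus DMSO.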
# [7] = target: human RAR-related Orphan Receptor beta (RORb), RORB (gene 6096) (UniProt Q92753); assay: ATG_RORb_TRANS: Attagene TRANS-FACTORIAL HepG2 Assay for human RAR-related Orphan Receptor beta (RORb) (AID 2283010)
# Summary of the method: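 Readout is reporter-gene mRNA induction, detected as fluorescence after RT-PCR and capillary electrophoresis, fitted for gain of signal against DMSO controls. Transiently transfected HepG2 liver cells carrying GAL4-UAS reporter constructs were treated for 24 hours.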
# [8] = target: human RAR-related Orphan Receptor gamma (RORg), RORC (gene 6097) (UniProt P51449); assay: ATG_RORg_TRANS: Attagene TRANS-FACTORIAL HepG2 Assay for human RAR-related Orphan Receptor gamma (RORg) (AID 2283011)
# Summary of the method: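 First, HepG2 liver cells were transfected with GAL4-UAS-driven reporter constructs and the RORg-Gal4 fusion. Next, they were treated with chemical for 24 h. Finally, reporter mRNA was quantified by RT-PCR and capillary electrophoresis, with upward activity fitted against DMSO.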
# [9] = target: Retinoic acid receptor RXR-alpha (Homo sapiens) (UniProt P19793); assay: ATG_RXRa_TRANS: Attagene TRANS-FACTORIAL HepG2 Assay for human Retinoid X Receptor alpha (RXRa) (AID 2283012)
# Summary of the method: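 Transient transfection of human HepG2 with multiple GAL4-UAS reporter constructs; 24 h compound exposure; total RNA isolated, reverse-transcribed, PCR-amplified, 6-FAM labelled, HpaI-cut, resolved by capillary electrophoresis. Positive-direction fit versus DMSO.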
# [10] = read-out: Interleukin-1 alpha (IL1a), IL1A (gene 3552); assay: BSK_BE3C_IL1a: BioMAP Diversity Plus: BE3C Assay for Interleukin-1 alpha (IL1a) Biomarker Activity (AID 2283016; active = hit-call score of the fitted dose curve at least 0.9, where 1 is the maximum; inactive = score below 0.9); settings: primary human bronchial epithelial cells; actives raise or lower the signal
# Summary of the method: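 BE3C primary human bronchial epithelium; cpd 24 h; IL-1a by ELISA; bidirectional fit vs DMSO; parallel SRB (0.1% SRB, 10% TCA fix, 560 nm) for cytotoxicity.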
# [11] = read-out: Monocyte Chemoattractant Protein-1 (MCP1), CCL2 (gene 6347); assay: BSK_3C_MCP1: BioMAP Diversity Plus: 3C Assay for Monocyte Chemoattractant Protein-1 (MCP1) Biomarker Activity (AID 2283017; active = hit-call score of the fitted dose curve at least 0.9, where 1 is the maximum; inactive = score below 0.9); settings: primary human endothelial cells (HUVEC); actives raise or lower the signal
# Summary of the method: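 ELISA read-out of MCP-1 from human umbilical vein endothelial cell cultures harvested 24 h post-dosing. Gain or loss of signal was fitted relative to DMSO.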
# [12] = target: human Peroxisome Proliferator-activated Receptor alpha (PPARa), PPARA (gene 5465) (UniProt Q07869); assay: ATG_PPARa_TRANS: Attagene TRANS-FACTORIAL HepG2 Assay for human Peroxisome Proliferator-activated Receptor alpha (PPARa) (AID 2283001);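 for AC50: potency for gain of reporter signal over DMSO so agonist or activator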
# Summary of the method: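 Read-out is fluorescence of reporter cDNA fragments resolved by capillary electrophoresis after RT-PCR. Human HepG2 liver cells carried transfected PPARa-Gal4 chimera and GAL4-UAS reporter units, treated 24 h; activity scored as increase over DMSO.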
# [13] = target: human Peroxisome Proliferator-activated Receptor delta (PPARd), PPARD (gene 5467) (UniProt Q03181); assay: ATG_PPARd_TRANS: Attagene TRANS-FACTORIAL HepG2 Assay for human Peroxisome Proliferator-activated Receptor delta (PPARd) (AID 2283002)
# Summary of the method: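 Read-out is induced reporter mRNA, quantified by RT-PCR with fluorescent labelling and capillary electrophoresis after 24 h dosing. Cells are HepG2 transiently carrying multiple GAL4-UAS reporter units driven by exogenous NR-GAL4 chimeras; DMSO serves as baseline.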
# [14] = target: human Retinoic Acid Receptor beta (RARb), RARB (gene 5915) (UniProt P10826); assay: ATG_RARb_TRANS: Attagene TRANS-FACTORIAL HepG2 Assay for human Retinoic Acid Receptor beta (AID 2283004)
# Summary of the method: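 Transient transfection of HepG2 with multiple reporter units → chemical dosing, 24 h → total RNA isolation → RT with oligo(dT) → reporter-specific PCR, 6-FAM primer extension, HpaI digest → capillary electrophoresis. Positive direction vs DMSO control.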
# [15] = target: Retinoic acid receptor alpha (Homo sapiens) (UniProt P10276); assay: ATG_RARa_TRANS: Attagene TRANS-FACTORIAL HepG2 Assay for human Retinoic Acid Receptor alpha (RARa) (AID 2283005)
# Summary of the method: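 Reporter transcripts, measured by RT-PCR with fluorescent labeling and capillary electrophoresis after 24 h dosing, reflect activity of an exogenous human RARa–GAL4 fusion in transiently transfected HepG2. Fitted for increase relative to DMSO.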
# [16] = target: human Thyroid Receptor alpha (THRa1), THRA (gene 7067) (UniProt P10827); assay: ATG_THRa1_TRANS: Attagene TRANS-FACTORIAL HepG2 Assay for human Thyroid Receptor alpha (THRa1) (AID 2283014)
# Summary of the method: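 Reporter transcript induction, read by capillary electrophoresis of 6-FAM-labelled RT-PCR products, reflects activity of a transfected THRa1-Gal4 fusion in HepG2 liver cells. Cells were dosed for 24 h; activity was fitted in the positive direction against DMSO.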
# [17] = target: human Retinoid X Receptor beta (RXRb), RXRB (gene 6257) (UniProt P28702); assay: ATG_RXRb_TRANS: Attagene TRANS-FACTORIAL HepG2 Assay for human Retinoid X Receptor beta (RXRb) (AID 2283013)
# Summary of the method: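 Transfect HepG2 with GAL4-UAS multi-reporter constructs (chimeric NR-Gal4, TRANS format); dose compound 24 h; isolate RNA, RT-PCR, FAM primer extension, HpaI digest; quantify by capillary electrophoresis; positive direction vs DMSO.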
# [18] = read-out: Human Leukocyte Antigen - DR isotype (HLADR), HLA-DRA (gene 3122); assay: BSK_3C_HLADR: BioMAP Diversity Plus: 3C Assay for Human Leukocyte Antigen - DR isotype (HLADR) Biomarker Activity (AID 2283019; active = hit-call score of the fitted dose curve at least 0.9, where 1 is the maximum; inactive = score below 0.9;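 note: ELISA of cell-surface HLA-DR on HUVEC 24 h after dosing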); settings: primary human endothelial cells (HUVEC); actives raise or lower the signal
# Summary of the method: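 ELISA readout of surface HLA-DR on human umbilical vein endothelium, taken 24 h after chemical treatment. Gain- and loss-of-signal were both fitted relative to DMSO.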
# [19] = read-out: E-selectin (Homo sapiens) (UniProt P16581); assay: BSK_3C_Eselectin: BioMAP Diversity Plus: 3C Assay for Eselectin Biomarker Activity (AID 2283015; active = hit-call score of the fitted dose curve at least 0.9, where 1 is the maximum; inactive = score below 0.9;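 note: cell surface E-selectin protein quantified by ELISA 24 h after dosing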); settings: primary human endothelial cells (HUVEC); actives raise or lower the signal
# Summary of the method: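 ELISA read-out of E-selectin on endothelial monolayers after 24 h chemical treatment. Human umbilical vein primary cells served as the system, with DMSO defining baseline activity for bidirectional fitting.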
# Chain of human Peroxisome Proliferator-activated Receptor alpha (PPARa), PPARA (gene 5465) (Q07869 whole entry, looked up, the tested form may be a part): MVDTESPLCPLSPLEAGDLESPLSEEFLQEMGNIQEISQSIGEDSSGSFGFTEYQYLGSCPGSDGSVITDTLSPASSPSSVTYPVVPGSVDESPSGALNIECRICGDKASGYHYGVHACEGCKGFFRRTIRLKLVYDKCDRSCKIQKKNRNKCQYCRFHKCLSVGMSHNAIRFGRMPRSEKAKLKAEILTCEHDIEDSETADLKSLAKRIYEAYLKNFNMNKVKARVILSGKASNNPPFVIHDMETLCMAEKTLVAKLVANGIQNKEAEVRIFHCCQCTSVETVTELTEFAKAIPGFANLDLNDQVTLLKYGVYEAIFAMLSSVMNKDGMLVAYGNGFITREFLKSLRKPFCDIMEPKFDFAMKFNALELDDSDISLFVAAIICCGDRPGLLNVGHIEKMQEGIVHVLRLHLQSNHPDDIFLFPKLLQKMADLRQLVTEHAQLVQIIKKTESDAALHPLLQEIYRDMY
# Chain of Retinoic acid receptor RXR-alpha (Homo sapiens) (P19793 whole entry, looked up, the tested form may be a part): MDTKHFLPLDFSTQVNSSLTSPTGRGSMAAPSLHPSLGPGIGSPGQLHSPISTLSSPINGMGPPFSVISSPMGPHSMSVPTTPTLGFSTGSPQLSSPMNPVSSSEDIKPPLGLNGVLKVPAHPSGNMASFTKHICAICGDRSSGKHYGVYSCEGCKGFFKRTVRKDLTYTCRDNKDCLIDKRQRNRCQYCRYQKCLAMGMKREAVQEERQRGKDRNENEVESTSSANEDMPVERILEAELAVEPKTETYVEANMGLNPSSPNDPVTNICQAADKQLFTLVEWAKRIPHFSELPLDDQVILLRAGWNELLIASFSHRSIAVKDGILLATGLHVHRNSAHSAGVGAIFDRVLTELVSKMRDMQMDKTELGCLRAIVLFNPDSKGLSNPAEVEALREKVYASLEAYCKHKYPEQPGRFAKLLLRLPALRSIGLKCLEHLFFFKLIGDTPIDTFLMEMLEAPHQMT
# Chain of human Thyroid Receptor alpha (THRa1), THRA (gene 7067) (P10827 whole entry, looked up, the tested form may be a part): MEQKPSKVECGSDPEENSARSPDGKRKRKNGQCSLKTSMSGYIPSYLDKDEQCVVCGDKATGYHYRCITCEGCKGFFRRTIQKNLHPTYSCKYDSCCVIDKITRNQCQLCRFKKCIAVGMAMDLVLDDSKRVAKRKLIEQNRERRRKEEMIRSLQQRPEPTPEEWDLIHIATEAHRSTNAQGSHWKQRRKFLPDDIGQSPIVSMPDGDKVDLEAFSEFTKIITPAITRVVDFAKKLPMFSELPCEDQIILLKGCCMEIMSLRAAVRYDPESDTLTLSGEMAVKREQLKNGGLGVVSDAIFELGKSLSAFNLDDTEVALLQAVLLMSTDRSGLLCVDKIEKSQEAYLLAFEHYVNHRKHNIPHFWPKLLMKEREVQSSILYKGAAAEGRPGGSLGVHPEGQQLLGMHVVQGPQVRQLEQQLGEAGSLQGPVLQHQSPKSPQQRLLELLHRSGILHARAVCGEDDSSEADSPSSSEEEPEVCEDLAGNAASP
# Chain of Nuclear receptor subfamily 1 group I member 2 (Homo sapiens) (O75469 whole entry, looked up, the tested form may be a part): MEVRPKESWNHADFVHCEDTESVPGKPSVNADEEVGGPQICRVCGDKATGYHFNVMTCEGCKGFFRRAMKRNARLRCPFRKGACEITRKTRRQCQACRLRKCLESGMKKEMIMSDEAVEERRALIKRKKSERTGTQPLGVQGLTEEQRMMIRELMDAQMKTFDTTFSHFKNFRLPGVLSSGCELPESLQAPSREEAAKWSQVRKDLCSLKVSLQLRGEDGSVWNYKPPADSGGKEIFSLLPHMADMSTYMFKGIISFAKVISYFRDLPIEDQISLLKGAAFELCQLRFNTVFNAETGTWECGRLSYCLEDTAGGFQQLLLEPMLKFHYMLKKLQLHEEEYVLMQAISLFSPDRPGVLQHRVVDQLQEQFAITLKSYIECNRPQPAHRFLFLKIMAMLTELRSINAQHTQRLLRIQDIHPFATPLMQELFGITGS
# Chain of human RAR-related Orphan Receptor beta (RORb), RORB (gene 6096) (Q92753 whole entry, looked up, the tested form may be a part): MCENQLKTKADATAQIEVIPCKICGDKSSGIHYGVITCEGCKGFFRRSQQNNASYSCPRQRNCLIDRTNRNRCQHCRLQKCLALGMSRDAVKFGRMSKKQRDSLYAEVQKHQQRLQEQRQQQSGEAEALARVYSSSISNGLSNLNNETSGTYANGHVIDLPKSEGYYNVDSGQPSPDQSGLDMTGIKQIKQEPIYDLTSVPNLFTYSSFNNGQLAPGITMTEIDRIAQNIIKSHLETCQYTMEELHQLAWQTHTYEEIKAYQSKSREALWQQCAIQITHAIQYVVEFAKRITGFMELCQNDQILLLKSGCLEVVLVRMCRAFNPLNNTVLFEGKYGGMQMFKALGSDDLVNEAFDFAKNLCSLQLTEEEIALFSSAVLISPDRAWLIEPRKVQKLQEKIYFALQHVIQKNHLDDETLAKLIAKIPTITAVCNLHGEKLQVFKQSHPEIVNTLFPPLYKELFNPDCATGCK
# Chain of human Retinoic Acid Receptor beta (RARb), RARB (gene 5915) (P10826 whole entry, looked up): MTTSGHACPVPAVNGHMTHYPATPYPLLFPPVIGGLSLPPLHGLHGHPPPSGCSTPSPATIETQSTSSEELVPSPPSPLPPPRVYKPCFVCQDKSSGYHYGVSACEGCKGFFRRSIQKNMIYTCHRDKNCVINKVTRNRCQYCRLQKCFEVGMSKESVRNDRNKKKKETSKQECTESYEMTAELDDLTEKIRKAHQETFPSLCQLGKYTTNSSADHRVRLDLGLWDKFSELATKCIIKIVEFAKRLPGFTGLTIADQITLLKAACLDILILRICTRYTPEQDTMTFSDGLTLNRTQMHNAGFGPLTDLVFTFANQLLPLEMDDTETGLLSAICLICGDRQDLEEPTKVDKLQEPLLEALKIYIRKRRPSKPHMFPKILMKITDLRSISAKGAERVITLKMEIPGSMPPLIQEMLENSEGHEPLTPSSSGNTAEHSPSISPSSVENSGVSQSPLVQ
# Chain of human Peroxisome Proliferator-activated Receptor delta (PPARd), PPARD (gene 5467) (Q03181 whole entry, looked up, the tested form may be a part): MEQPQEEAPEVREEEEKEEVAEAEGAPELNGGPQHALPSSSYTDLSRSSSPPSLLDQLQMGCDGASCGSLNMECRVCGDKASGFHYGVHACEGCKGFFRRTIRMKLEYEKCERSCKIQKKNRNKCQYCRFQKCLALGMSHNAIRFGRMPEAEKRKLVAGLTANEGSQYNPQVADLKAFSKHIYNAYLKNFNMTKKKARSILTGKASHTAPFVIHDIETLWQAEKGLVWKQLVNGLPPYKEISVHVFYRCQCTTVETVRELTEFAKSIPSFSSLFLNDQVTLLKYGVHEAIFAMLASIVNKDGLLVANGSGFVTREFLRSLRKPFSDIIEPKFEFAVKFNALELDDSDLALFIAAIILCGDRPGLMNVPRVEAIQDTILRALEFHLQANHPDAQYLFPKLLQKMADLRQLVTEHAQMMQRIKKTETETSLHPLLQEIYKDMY
# Chain of human Retinoic Acid Receptor gamma (RARg), RARG (gene 5916) (P13631 whole entry, looked up): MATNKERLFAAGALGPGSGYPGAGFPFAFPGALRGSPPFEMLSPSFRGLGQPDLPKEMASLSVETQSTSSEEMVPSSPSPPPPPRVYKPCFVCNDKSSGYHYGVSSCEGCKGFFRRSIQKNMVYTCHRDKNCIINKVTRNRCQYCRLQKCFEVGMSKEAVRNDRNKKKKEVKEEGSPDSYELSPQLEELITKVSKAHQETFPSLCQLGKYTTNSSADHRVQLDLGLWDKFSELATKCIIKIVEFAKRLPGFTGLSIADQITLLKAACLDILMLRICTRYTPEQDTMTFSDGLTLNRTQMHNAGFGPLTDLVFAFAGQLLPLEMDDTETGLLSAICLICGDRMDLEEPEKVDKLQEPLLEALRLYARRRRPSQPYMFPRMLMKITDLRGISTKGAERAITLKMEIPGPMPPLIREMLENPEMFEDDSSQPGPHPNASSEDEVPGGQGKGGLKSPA
# Chain of human Retinoid X Receptor beta (RXRb), RXRB (gene 6257) (P28702 whole entry, looked up, the tested form may be a part): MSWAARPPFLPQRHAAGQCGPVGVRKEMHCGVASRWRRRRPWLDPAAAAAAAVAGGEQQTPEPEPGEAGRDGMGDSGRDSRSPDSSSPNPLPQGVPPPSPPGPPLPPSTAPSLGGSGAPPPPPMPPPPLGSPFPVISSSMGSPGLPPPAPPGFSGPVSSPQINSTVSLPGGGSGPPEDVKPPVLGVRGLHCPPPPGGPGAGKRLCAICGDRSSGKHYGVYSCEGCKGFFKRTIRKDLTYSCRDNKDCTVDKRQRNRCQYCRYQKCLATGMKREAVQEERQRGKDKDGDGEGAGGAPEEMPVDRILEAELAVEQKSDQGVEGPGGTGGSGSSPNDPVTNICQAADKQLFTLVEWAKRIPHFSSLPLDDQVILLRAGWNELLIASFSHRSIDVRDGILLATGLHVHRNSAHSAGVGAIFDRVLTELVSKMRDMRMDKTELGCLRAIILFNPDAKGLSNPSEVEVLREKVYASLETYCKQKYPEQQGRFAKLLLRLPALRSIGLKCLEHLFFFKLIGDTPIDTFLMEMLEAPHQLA
# Chain of human RAR-related Orphan Receptor gamma (RORg), RORC (gene 6097) (P51449 whole entry, looked up, the tested form may be a part): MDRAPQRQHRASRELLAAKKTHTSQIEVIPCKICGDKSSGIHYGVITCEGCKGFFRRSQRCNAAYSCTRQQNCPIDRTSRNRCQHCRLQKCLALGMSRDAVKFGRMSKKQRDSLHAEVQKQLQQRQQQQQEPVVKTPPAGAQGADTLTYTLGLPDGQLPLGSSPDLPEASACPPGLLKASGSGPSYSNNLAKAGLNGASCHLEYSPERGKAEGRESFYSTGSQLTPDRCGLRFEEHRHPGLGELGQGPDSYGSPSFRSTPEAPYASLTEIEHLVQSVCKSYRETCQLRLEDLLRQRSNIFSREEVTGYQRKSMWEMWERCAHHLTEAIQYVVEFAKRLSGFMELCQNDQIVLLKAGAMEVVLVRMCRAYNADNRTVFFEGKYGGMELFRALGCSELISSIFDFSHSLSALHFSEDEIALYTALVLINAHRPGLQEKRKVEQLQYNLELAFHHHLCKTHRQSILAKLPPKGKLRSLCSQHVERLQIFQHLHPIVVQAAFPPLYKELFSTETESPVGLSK
smiles,measurement,setting,value
O=C(O)C(F)(F)C(F)(F)C(F)(F)C(F)(F)C(=O)O,outcome,[1],inactive
same,outcome,[2],inactive
same,outcome,[3],inactive
same,outcome,[4],inactive
same,outcome,[5],inactive
same,outcome,[6],inactive
same,outcome,[7],inactive
same,outcome,[8],inactive
same,outcome,[9],inactive
same,outcome,[10],inactive
same,outcome,[11],inactive
Clc1cccnc1,outcome,[12],inactive
same,outcome,[13],inactive
same,outcome,[14],inactive
same,outcome,[15],inactive
same,outcome,[16],inactive
CC=C(C)C=CC=C(C)C,AC50,[1],20 µM (active)
same,outcome,[2],inactive
same,AC50,[3],22.1 µM (active)
same,AC50,[4],27.8 µM (active)
same,AC50,[5],6.05 µM (active)
same,outcome,[6],inactive
same,outcome,[8],inactive
same,outcome,[17],inactive
same,outcome,[16],inactive
same,outcome,[10],inactive
same,outcome,[11],inactive
CC1=NN(c2ccc(S(=O)(=O)O)cc2)C(=O)C1N=Nc1ccccc1 (stereo unspecified),outcome,[12],inactive
same,outcome,[13],inactive
same,outcome,[14],inactive
same,outcome,[15],inactive
same,outcome,[4],inactive
same,outcome,[5],inactive
same,outcome,[17],inactive
same,outcome,[16],inactive
CC(=O)OC1CCCCC1C(C)(C)C (stereo unspecified),outcome,[12],inactive
same,outcome,[13],inactive
same,outcome,[14],inactive
same,outcome,[15],inactive
same,outcome,[4],inactive
same,outcome,[5],inactive
same,outcome,[7],inactive
same,outcome,[9],inactive
same,AC50,[17],58.9 µM (active)
same,outcome,[16],inactive
CC(C)COC(=O)CC(C(=O)OCC(C)C)S(=O)(=O)O (stereo unspecified),outcome,[12],inactive
same,outcome,[13],inactive
same,outcome,[14],inactive
same,outcome,[15],inactive
same,AC50,[4],66.8 µM (active)
same,AC50,[5],36.2 µM (active)
same,outcome,[17],inactive
O=C1CCCCCCCCCCCN1,outcome,[1],inactive
same,outcome,[13],inactive
same,outcome,[2],inactive
same,outcome,[3],inactive
same,AC50,[5],5.31 µM (active)
same,outcome,[6],inactive
same,AC50,[17],33.8 µM (active)
same,outcome,[10],inactive
same,outcome,[11],inactive
same,outcome,[18],inactive
CCCCCCCCC(CO)CCCCCC (stereo unspecified),AC50,[1],5.35 µM (active)
same,outcome,[2],inactive
same,outcome,[3],inactive
same,outcome,[4],inactive
same,outcome,[5],inactive
same,outcome,[7],inactive
same,outcome,[9],inactive
same,AC50,[17],21.9 µM (active)
same,outcome,[10],inactive
same,AC50,[11],5.93 µM (active)
same,outcome,[18],inactive
Nc1nc(N)nc(-c2ccccc2)n1,outcome,[1],inactive
same,outcome,[2],inactive
same,outcome,[3],inactive
same,outcome,[4],inactive
same,outcome,[5],inactive
same,outcome,[7],inactive
same,outcome,[8],inactive
same,outcome,[17],inactive
same,outcome,[16],inactive
same,outcome,[10],inactive
same,outcome,[11],inactive
C=C[C@@]1(C)CC(=O)[C@]2(O)[C@@]3(C)[C@@H](O)CCC(C)(C)[C@@H]3[C@H](O)[C@H](OC(C)=O)[C@@]2(C)O1,AC50,[12],3.28 µM (active)
same,outcome,[13],inactive
same,outcome,[14],inactive
same,outcome,[15],inactive
same,AC50,[4],3.2 µM (active)
same,outcome,[6],inactive
same,outcome,[7],inactive
same,AC50,[9],26.9 µM (active)
same,AC50,[17],3.64 µM (active)
same,AC50,[16],33.4 µM (active)
C=C(C)C(=O)OCCCCCCCCCCCC,outcome,[1],inactive
same,outcome,[13],inactive
same,outcome,[2],inactive
same,outcome,[3],inactive
same,AC50,[4],122 µM (active)
same,outcome,[5],inactive
same,outcome,[7],inactive
same,outcome,[9],inactive
same,AC50,[17],67.8 µM (active)
same,outcome,[16],inactive
same,outcome,[19],inactive
same,outcome,[10],inactive
same,outcome,[11],inactive
same,outcome,[18],inactive
CCc1cccc(C)c1N(C(=O)CS(=O)(=O)O)C(C)COC (stereo unspecified),outcome,[1],inactive
same,outcome,[13],inactive
same,outcome,[2],inactive
same,outcome,[15],inactive
same,outcome,[3],inactive
same,outcome,[4],inactive
same,AC50,[5],27.6 µM (active)
same,outcome,[7],inactive
same,outcome,[17],inactive
same,outcome,[16],inactive
same,outcome,[19],inactive
same,outcome,[10],inactive
same,outcome,[11],inactive
